Our source for the manual score values is PubChem BioAssay AID623868 (Vanderbilt High Throughput Screening Facility, 2012).

Screen size: about 2,100 compounds; about 760 (36%) were called active. A selection follows. Unmarked numbers belong to inactive results.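 How the source made its calls: active means thallium-flux fluorescence traces judged by eye to show enhanced or reduced glutamate response, manual score 1 or -1, so both directions (some results past the limit were not filed as active); inactive means the rest, including fluorescent or raised-baseline compounds.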

The nature of the assay: non-GIRK thallium flux modulation in mGlu8 cells, confirmation, counter-screen for GIRK activator project, cell-based, HEK-293 rmGlu8, no GIRK (AID 623868).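 Further: extra codes mark interference with 3 for fluorescent and 4 for baseline rise.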 Conditions: thallium flux fluorescence, at 10 µM, actives lie on both sides, codes: 1 enhancer, -1 blocker, 0 none, thallium stimulus containing EC20 glutamate. (Counterscreens check selectivity or assay interference.)
In the case of `O=C(CCN1C(=O)COc2ccccc21)NCCCN1CCc2ccccc2C1`, the manual score is 0. Take `Cn1c(=O)c2c(nc(-n3ccnc3)n2Cc2ccccc2)n(C)c1=O`: the manual score was 0.

Take `CCC1CCCCN1C(=O)c1cc2cc(Br)ccc2oc1=O` (configuration not stated): the manual score is 0. Then `Fc1cccc2sc(Nc3nc4ccccc4s3)nc12`, with 0; and `COc1cc(OC)cc(C(=O)NC(=S)N2CCN(c3ccc(C(F)(F)F)cc3[N+](=O)[O-])CC2)c1`, with 1 (active); and `CC1CCCC(NC(=O)Nc2cccs2)C1C` (configuration not stated), with 0. In the case of `O=C(Nc1ncc(Br)s1)C(Cc1ccccc1)n1cccc1` (configuration not stated), the manual score is 1 (active). As for `COc1ccc(CCNC(=O)CSc2nnc(-c3ccc(F)cc3)c3ccccc23)cc1OC`, the manual score was -1 (active). For the molecule `CCOC(=O)C1=C(c2ccccc2)NC(SC)=C(C#N)C1c1ccco1` (configuration not stated), the manual score was 0.

Consider `Cn1sc(NC(=O)c2cccc(Cl)c2)nc1=O`, for which the manual score is -1 (active). In the case of `CCOC(=O)C(CCCCOc1cccc(CC)c1)C(=O)OCC`, the manual score was 0. Then `COc1cccc(NC(=O)CSc2nnc(-c3ccoc3C)n2-c2ccccc2)c1`, with 0; and `CCCCn1c(=S)[nH]c2c(oc3ccc(Cl)cc32)c1=O`, with 1 (active).

`COc1ccccc1OCC(=O)Nc1sc2c(c1C(=O)NCC1CCCO1)CCC2` (configuration not stated): the manual score is 0. Under `Brc1ccc(-c2nnc3c4ccccc4nc(N4CCOCC4)n23)cc1` stands 0; under `Cc1ccc(/C(O)=C2\C(=O)C(=O)N(c3cc(C)on3)C2c2cccc(Br)c2)cc1` (configuration not stated), -1 (active); under `COc1ccc(NC(=O)Nc2ccccc2OC)cc1`, 0. Take `O=C(COC(=O)C1CC(=O)N(Cc2ccccc2)C1)Nc1ccc2c(c1)OCO2` (configuration not stated): the manual score was 0. `Cc1ccccc1-n1c(SCc2ccccn2)nc2n[nH]c(C)c2c1=N`: the manual score was 0. As to `O=C(Nc1ccc(F)cc1)c1cccnc1N1CCOCC1`, the manual score is 0. For `Cc1ccc(C2CC2c2n[nH]c(=S)n2-c2ccc(C)cc2)cc1` (configuration not stated), the manual score is 1 (active). `CCc1ccccc1N(C)C(=O)CCc1nc(-c2ccc(C)cc2)no1`: the manual score was 0. Take `C/C(=N/NC(=O)c1ccncc1)c1cc2ccc(O)cc2oc1=O`: the manual score was 0. Then `Cc1cccc(-n2c(C)nc3sccc3c2=O)c1`, with 0; and `Cc1ccccc1-n1nnc2c(=O)oc3ccccc3c21`, with -1 (active). With `O=C(/C=C/c1ccccc1)NC(NC(=S)Nc1cccc(O)c1)C(Cl)(Cl)Cl` (configuration not stated), the manual score was 3. As for `CCCCCc1nnc(NC(=O)Cc2cccs2)s1`, the manual score was 0. `O=C(NC(=S)Nc1ccc2c(c1)OCO2)c1ccccc1`: the manual score was 1 (active). `CCOC(=O)C1=NN(C(=O)c2ccccc2)C(O)(c2ccc(C)cc2)C1` (configuration not stated): the manual score was 1 (active). Then `O=C(CC(=O)c1ccccc1O)c1cccc(F)c1`, with 1 (active); and `CCOc1ccccc1Nc1nnc(Cc2ccccc2Cl)c(=O)[nH]1`, with 0. In the case of `Cc1cc(C)n(-c2ccc(C(=O)OCC(=O)Nc3ccc(Cl)c(S(=O)(=O)N(C)C)c3)cc2)n1`, the manual score is 0. Then `COC(=O)c1c(NS(=O)(=O)Cc2ccccc2)sc2c1CCCC2`, with 1 (active); and `COc1cc(/C=C2/SC(=S)NC2=O)ccc1OS(=O)(=O)c1ccc(C)cc1`, with 1 (active). Take `O=C(CC(=O)c1cc(Cl)ccc1O)c1ccccc1`: the manual score is 1 (active). Consider `O=C(NC(=S)Nc1ccccc1N1CCCC1)c1ccccc1[N+](=O)[O-]`, for which the manual score was 1 (active). For `Cc1sc2c(c1C)CN(C1CC(C)(C)NC(C)(C)C1)CN2C(=O)c1ccco1`, the manual score was 0. Turning to `O=C(NC(=S)N(CCCCO)C1CCCCC1)c1sc2ccccc2c1Cl`, the manual score was 1 (active).

`CCOc1ccc(-c2nnc(NC(=O)CCCOc3cccc(C)c3)o2)cc1`: the manual score was 0. Regarding `NS(=O)(=O)c1ccc(S(=O)(=O)N2CCCC2)cc1`, the manual score is 0. For `CC(=O)/C(=N\Nc1ccc(Cl)cc1Cl)Sc1cccc2cccnc12`, the manual score is 1 (active).

In the case of `O=c1cc(Cn2ccnc2)c2cc3c(cc2o1)CCC3`, the manual score was 0. Under `Cc1csc(SCC(=O)Nc2nc3ccccc3s2)n1` stands 0; under `CC(C)CC(=O)NC(=S)N(Cc1ccccc1)Cc1ccccc1`, 1 (active). Under `Cc1ccccc1NC(=O)C(=O)NC(C)CCc1ccccc1` (configuration not stated) stands 0; under `Cc1ccc(-c2[nH]n3c(=O)c4c(nc3c2C)CCCC4)cc1`, 0; under `CCN(CC)c1ccc(NC(=O)c2nc3nc(C)cc(C(F)F)n3n2)cc1`, 0. Turning to `Cc1ccc(CSc2nc3ccncc3[nH]2)cc1`, the manual score is 0.

Turning to `COc1ccc(C(C)N2CC34C=CC(O3)C(C(=O)OCC(C)C)C4C2=O)cc1` (configuration not stated), the manual score was 0. With `Cc1oc(-c2cccc(Cl)c2)nc1CN1CCC(C(=O)NCc2ccco2)CC1`, the manual score is 0.

Turning to `Cc1ccccc1C(=O)NC(=S)Nc1ccc(Oc2ccc(Cl)cc2)cc1`, the manual score is 0. `COc1cc(C)nc(N(Cc2ccccc2)S(=O)(=O)c2ccccc2)n1`: the manual score was 0. With `COc1ccc(OCc2nc(N)nc(Nc3ccccc3)n2)cc1`, the manual score is 0. Under `COCCCNCCCOc1ccc(Cl)cc1Br` stands 0; under `O=C(Nc1ccccc1)c1ccccc1NS(=O)(=O)c1ccc(Cl)s1`, 0.5.

Consider `COc1cccc(CNCCNC(=O)c2ccco2)c1OC`, for which the manual score is 0. Under `CCOc1ccccc1NC(=O)CSc1nnc(-c2ccccn2)n1Cc1ccco1` stands -1 (active); under `CCCCn1c(-c2ccc(Cl)cc2)nc2c(=O)n(C)c(=O)[nH]c21`, 0; under `C=CCn1c(=S)[nH]c2sc3c(c2c1=O)CCC3`, 1 (active). Then `CC1CCc2c(sc(NS(=O)(=O)c3ccccc3)c2C(=O)OC(C)C)C1` (configuration not stated), with 1 (active); and `CCCCn1c(NC(=O)c2ccccc2Cl)c(C#N)c2nc3ccccc3nc21`, with 0; and `O=C(Cc1csc(Nc2nc(=S)[nH]c3ccccc23)n1)NCc1cccc(Cl)c1`, with 1 (active). On to `C=CCNC(=S)NNC(=O)COc1ccc(Cl)cc1Cl`, for which the manual score is 0.5. Then `CCc1cccc(NC(=O)CCSCCC(=O)Nc2cccc(CC)c2)c1`, with 0; and `CCOC(=O)c1c(NC(=S)Nc2ccccc2)sc2c1CCCCC2`, with 1 (active); and `CCCOc1ccc(/C=N/NC(=O)C(=O)Nc2ccccn2)cc1`, with 1.5.

For `CC12CCC(C(=O)N(CSC(=S)N/N=C\c3ccccc3)C1=O)C2(C)C` (configuration not stated), the manual score was 1 (active).

As to `Cc1ccccc1C(=O)NNC(=S)NC(=O)c1ccccc1`, the manual score was 1 (active).

For `CCC(C(=O)OCC(=O)Nc1ccc(Cl)c(S(=O)(=O)N(C)C)c1)c1ccccc1` (configuration not stated), the manual score is 0.

Regarding `CCCn1c(=O)c2ccccc2n2c(SCCOc3ccccc3F)nnc12`, the manual score was -0.5.

As for `C=C(C)C1CC=C(C)/C(=N/NC(=O)COc2cccc(C)c2)C1` (configuration not stated), the manual score was 0.

Take `CC1(C)NC(=O)NC2(C)NC(=O)NC(C)(C)C12` (configuration not stated): the manual score was 0. Consider `S=c1nc(C2CC2)[nH]c2ccccc12`, for which the manual score was 1 (active). As for `C=CCN(CC=C)S(=O)(=O)c1ccc(NC(=S)NC(=O)c2ccco2)cc1`, the manual score was 0.5. For `CCOC(=O)c1c(CNCCN(CC)CC)n(C)c2cc(Br)c(OC)cc12`, the manual score was 0. Take `S=C1Nc2ccccc2Sc2ccc(Cl)cc21`: the manual score is 0. Then `O=C(NCc1ccccc1)c1ccc2c(=O)n(CCCN3CCCC3=O)c(=S)[nH]c2c1`, with 0; and `O=C(NC(=S)NCCc1ccccc1)c1ccco1`, with 1 (active); and `COC(=O)C(CC(C)C)NC(=O)c1ccc([N+](=O)[O-])c(C)c1` (configuration not stated), with 0. With `Cc1ccc2c(c1)NC(=O)CC(c1ccccc1)=N2`, the manual score is 0. As to `O=C(CCSCc1cccc(Cl)c1)NCCc1ccc(Cl)cc1`, the manual score is 0. As to `Cc1cccc(NC(=S)N2CCC(C(=O)c3ccc(F)cc3)CC2)c1C`, the manual score is 0. Under `O=C(Nc1nc(=O)c2ccccc2s1)c1ccccc1` stands 1 (active); under `COCCn1c(=S)[nH]c2cc(C(=O)N3CCN(c4ccc(F)cc4)CC3)ccc2c1=O`, 0. Turning to `CN(CCNC(=O)c1cc2c(=O)n(C)c3ccccc3c2n1C)Cc1ccccc1`, the manual score is 0.

Regarding `Cc1ccccc1NC(=S)c1nc2ccccc2[nH]1`, the manual score was 1 (active). In the case of `CCN(CC)CCN1C(=O)c2oc3ccccc3c(=O)c2C1c1ccc(F)cc1` (configuration not stated), the manual score is 0.

As for `CC(C)n1c(O)c(N=Nc2ccccn2)c2ccccc21`, the manual score was 0. Consider `CC(C)NC(=O)/C(=C/c1ccco1)c1ccccc1`, for which the manual score is 0. Then `OC(CN1C2=NCCCN2c2ccccc21)c1ccc(Br)cc1` (configuration not stated), with 0; and `O=C(NC(=S)NCCc1ccccc1)c1ccccc1`, with 1 (active). For `CCOc1ccc2nc(/N=C/c3c(C)[nH]n(-c4ccc(C)cc4)c3=O)sc2c1`, the manual score was 1 (active). Consider `CCCN(CCC)C(=S)NC(=O)c1ccc(Cl)cc1Cl`, for which the manual score was 1 (active). Under `CC1(C)Cc2ccccc2-c2nnc(SCC(=O)Nc3nc4ccccc4s3)n21` stands 0.

`CC(C)n1c(=S)[nH]c2ccccc2c1=O`: the manual score is 1 (active).

For the molecule `CCCCN(C)C1=Nc2cccc3cccc1c23`, the manual score was 0. With `CCc1ccc(NC(=S)NNC(=O)c2ccccc2OC(F)F)cc1`, the manual score was 1 (active). Turning to `COc1cccc(NC(=O)COc2ccc(C)cc2)c1`, the manual score was 0. As to `NC(=O)CSc1ncnc2c1cnn2Cc1ccccc1`, the manual score is 0. `CCCN(CCC)C(=S)NC(=O)c1ccc(-c2ccccc2)cc1`: the manual score was 1 (active).

For the molecule `Cc1cccc(C(=O)NC(=S)Nc2ccccc2C(F)(F)F)c1`, the manual score is 1 (active). Under `CCCCn1c(SCC(=O)NCc2ccco2)nc2ccccc2c1=O` stands 1 (active).
